# Hits are enriched below; roughly 7.5% of the tested compounds scored in any of these assays.
# Rab9 prom act: qHTS Assay for Rab9 Promoter Activators; Huh7 Rab9 promoter-luciferase reporter, luminescence, 24 h; Potency, µM (top dose mostly 9.22 µM), for the others: at the top dose activation, negative = inhibition, hits mostly activators; 2.8% of 320,000 active; AID 485297, 2010; also: % of control where 0% means no effect; nearly all actives have a fitted effect of over 60% in size
#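 Huh7 reporter line, Rab9 promoter upstream of luciferase. Compound exposure 24 h at 37 °C in reduced-serum medium with 10% FBS. Read-out: luminescence.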
# ELG1 genotox: qHTS screen for small molecules that induce genotoxicity in human embryonic kidney (HEK293T) cells expressing luciferase-tagged ELG1; Potency, µM (highest dose often 46 µM), inactives show at the highest dose activity change, positive = activation, most hits filed as activators; HEK293T ELG1-luciferase reporter, luminescence, 16 h; 1.3% of 330,000 active; also: % of control where 0% means no effect; nearly all actives have a fitted effect of over 60% in size
#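 Screening used a luciferase reporter fused to human ELG1 in HEK293T cells. Luminescence was read on a CCD plate imager after 16 hr exposure and 30 min ONE-Glo incubation.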
# FLuc counter: qHTS profiling assay for firefly luciferase inhibitor/activator using purifed enzyme and Km concentrations of substrates (counterscreen for miR-21 project); Luciferin 4-monooxygenase (Photinus pyralis), P08659; 6.9% of 360,000 active; purified FLuc, Km substrates, luminescence inhibition; Potency, µM (series often up to 57.5 µM), for the others: top-dose activity change, negative = inhibition, most hits filed as inhibitors;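 also: plate controls were vehicle for no effect and reference inhibitor for full effect; nearly all actives have a fitted effect of over 55% in size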
# Target sequence (P08659 whole entry, looked up): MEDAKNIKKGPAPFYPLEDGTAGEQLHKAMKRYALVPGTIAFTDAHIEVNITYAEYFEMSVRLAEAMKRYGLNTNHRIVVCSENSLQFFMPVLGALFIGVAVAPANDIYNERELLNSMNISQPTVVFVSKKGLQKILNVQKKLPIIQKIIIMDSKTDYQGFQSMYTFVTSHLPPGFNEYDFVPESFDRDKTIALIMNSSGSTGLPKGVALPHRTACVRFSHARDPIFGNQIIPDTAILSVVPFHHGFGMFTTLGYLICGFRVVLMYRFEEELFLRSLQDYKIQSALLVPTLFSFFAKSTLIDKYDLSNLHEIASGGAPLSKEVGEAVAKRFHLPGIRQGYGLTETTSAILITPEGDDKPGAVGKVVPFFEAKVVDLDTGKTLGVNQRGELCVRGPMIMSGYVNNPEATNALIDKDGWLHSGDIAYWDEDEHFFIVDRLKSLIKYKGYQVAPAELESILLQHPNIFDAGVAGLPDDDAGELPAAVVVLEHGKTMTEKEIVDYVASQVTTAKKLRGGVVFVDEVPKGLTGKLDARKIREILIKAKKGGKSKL
#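 Purified P. pyralis luciferase (10nM final) with 10uM D-luciferin and 10uM ATP (Km levels) in 50mM Tris acetate pH 7.5, 10mM Mg acetate, 0.01% Tween-20, 0.05% BSA; qHTS 6-point titration, ~60 µM downward; luminescence read.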
# SMN2 splice enh: qHTS Assay for Enhancers of SMN2 Splice Variant Expression; 2.8% of 210,000 active; AID 1458, 2008; HEK293 SMN2-luciferase splicing reporter, luminescence, 30-36 h; Potency, µM (highest dose often 46.1 µM), inactives show at the highest dose activity change, positive = activation, actives largely listed as activators; also: % of control where 0% means no effect; nearly all actives have a fitted effect of over 55% in size
#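 qHTS luciferase splicing reporter: luminescence rises when SMN2 exon 7 is included in transfected HEK293 cells. Compound exposure lasted 30-36 h at 37C, with 4.5 mM final sodium butyrate as control, followed by a ONE-Glo read.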
# NPC1 promoter act: qHTS Assay for NPC1 Promoter Activators; Huh7 NPC1 promoter luciferase reporter, 24 h; Potency, µM (doses to about 9.22 µM), inactives show at the top dose activation, actives largely listed as activators; 2.4% of 320,000 active; AID 485313, 2010; also: % of control where 0% means no effect; nearly all actives have a fitted effect of over 60% in size
#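 Cells: Huh7 expressing luciferase under the NPC1 promoter, 1500/well. Seeded 2 h, compound added, incubated 24 h at 37 °C. Luciferase reagent, 10 min ambient, then luminescence.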
# KinaseGlo FLuc: Counterscreen for Luciferase (Kinase-Glo TM) Inhibition; Luciferin 4-monooxygenase (Photuris pensylvanica), Q27757; Kinase-Glo luciferase, ATP luminescence, 8 min; Potency, µM (top dose mostly 38.3 µM), for the others: top-dose activity change, negative = inhibition, actives largely listed as inhibitors; 0.28% of 200,000 active; AID 1379, 2008; also: % is scaled to controls: 0 for no effect and ±100 for the full control effect; nearly all actives have a fitted effect of over 60% in size
#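 Substrate mix (final 50 mM imidazole pH 7.2, 50 mM KCl, 7 mM MgCl2, 10 uM ATP, 0.01% Tween 20, 0.05% BSA) plus pin-tool compound, then Kinase-Glo detection mix; 8 min ambient, luminescence read.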
# * marks the source's active call; other numbers are inactive results; ? = inconclusive; nt = no result shown; [ ] = another dose, or the depositor's remark. Calls follow the shape of the dose curve; as a rule, active = well fitted curve in the direction sought with a large enough effect; inconclusive = small, poorly fitted or top-dose-only effect, or another doubt; inactive = no such curve, though single readings can be large; an effect the other way counts as inactive or inconclusive. Potency is read from the fitted curve at half-maximal effect.
SMILES,Rab9 prom act,ELG1 genotox,FLuc counter,SMN2 splice enh,NPC1 promoter act,KinaseGlo FLuc
Cc1ccc(CN(C(=O)COc2ccccc2[N+](=O)[O-])c2ccccn2)cc1,nt,nt,-10%,nt,nt,nt
COc1ccc(-c2noc(CN(C)C3CCOCC3)n2)cc1,2%,9%,1%,nt,1%,2%
C=C1c2cccc(O)c2C(O)=C2C(=O)[C@@]3(O)C(O)=C(C(N)=O)C(=O)[C@@H](N(C)C)[C@@H]3[C@@H](O)[C@H]12,nt,nt,nt,4%[20.6 µM],nt,-4%[17.1 µM]
Cc1ccc(/C(N)=N/OC(=O)CCc2ccccc2)cc1,9%,?,15µM*,nt,21%,nt
O=C(COC(=O)c1ccco1)c1ccc(Cl)cc1,-6%,18%,1.7µM*,nt,-1%,nt
C(=N\Nc1nn2cnnc2c2ccccc12)/c1ccco1,-4%,4%,-12%,-28%,0%,-18%
CCS(=O)(=O)N1CCC(c2nc(-c3ccc(C)cc3)no2)CC1,?,10%,15µM*,-26%,?,2%
CC(C)Oc1cccc(-c2cc(C(=O)NC(=S)N(C)c3ccccc3C(=O)O)c3ccccc3n2)c1,-1%,3%,2.7µM*,18%,1%,0%
Cc1cccc(Nc2nnc(SCC(=O)Nc3cccnc3Cl)s2)c1,11%,5%,6µM*,-2%,5%,-25%
O=Cc1ccccc1OCCCOc1cccc2cccnc12,23%,6%,13µM*,nt,22%,nt
CCSCc1nnc(SCC(=O)Nc2ccc(OC)cc2)n1C,-3%,4%,6%,?,1%,0%
Cc1ccc(NC(=O)c2ccc3c(c2)C(=O)N(Cc2cccnc2)C3=O)c(C)c1,-3%,2%,1%,-11%,-1%,2%
COc1ccc(CNC(=O)c2cnc3sc(N4CCCCCC4)nn3c2=O)cc1,nt,nt,3%,nt,nt,nt
COc1ccc(OCC(O)CN2CCNCC2)cc1 (stereo not drawn),-3%,1%,1%,nt,-6%,nt
C/C(=N/OC(=O)c1ccccc1Br)c1ccc(C)cc1,17%,?,2.7µM*,nt,18%,nt
Cc1cccc(/C=C2\Oc3cc(OS(C)(=O)=O)ccc3C2=O)c1,16%,9%,17µM*,-13%,22%,-1%
O=C(Nc1ccc2c(c1)CCC2)c1ccccc1,0.5µM*,2.6µM*,1.1µM*,2µM*,1.3µM*,-11%
N#CC1=C(N)N2C(=C(C#N)C1c1ccccc1)Sc1ccccc12 (stereo not drawn),5%,9%,-5%,?,5%,-3%
COc1ccccc1-n1c(C)cc(/C=C2/C(=N)N3C(=NC2=O)SN=C3S(C)(=O)=O)c1C,?,?,0.67µM*,-14%,?,-2%
O=C(NCCSc1ccccc1)c1ccc(Br)cc1,0.56µM*,3.3µM*,1.3µM*,6.3µM*,0.79µM*,-4%
CCC(C)C(=O)Nn1c(C2CC2)nc2cc(OC)c(OC)cc2c1=O (stereo not drawn),1%,-4%,2%,9%,-5%,-3%
O=S1(=O)C=C(Sc2nc3ccccc3s2)c2ccccc21,-34%,-45%,2.7µM*,-108%,-33%,0%
O=C(CC(=O)Nc1cccc(F)c1)Nc1cccc(F)c1,4%,2%,1%,nt,5%,nt
COc1ccc(OC)c(NC(=O)CSc2cn(CC(=O)N3CCCCCC3)c3ccccc23)c1,nt,nt,-4%,nt,nt,nt
Cc1cccc(Nc2nc(N)nc(CSc3nccn3C)n2)c1,5µM*,?,?,?,?,2%
SMILES,Rab9 prom act,ELG1 genotox,FLuc counter,SMN2 splice enh,NPC1 promoter act,KinaseGlo FLuc
COCCn1c(SCC(=O)c2ccc3c(c2)OCCO3)nnc1-c1ccco1,2%,-10%,-13%,18%,-4%,-8%
O/N=C/c1cc(Br)ccc1OCc1cccc(F)c1,3%,-1%,?,-17%,3%,0%
CC(=O)Nc1nonc1-c1nnc(SCc2cccc(Br)c2)n1C,nt,nt,-3%,nt,nt,nt
CCOC(=O)c1c(/N=C/c2ccc(OC)cc2O)sc2c1CCN(C)C2,-3%,-2%,?,nt,1%,nt
O=C(NC1CC(=O)N(c2ccccc2)C1)C1CC1 (stereo not drawn),4%,2%,-2%,nt,-3%,nt
N/C(=N\N=C\c1cccc(O)c1)c1nonc1N,?,?,1.9µM*,18%,?,13µM*
COc1ccc(/C(=C\C(=O)O)c2nccc3cc(OC)c(OC)cc23)cc1OC,nt,nt,nt,12%,nt,-1%
CCC1=[N+](CC(=O)c2ccc(C)cc2)CCn2c(C)ccc21,0.89µM*,12%,-1%,?,2.2µM*,-2%
O=C(N/N=C/c1ccc(N2CCOCC2)cc1)c1ccncc1,-7%,0%,?,nt,2%,nt
Cc1ccc(-c2cc(C(=O)Nc3cccnc3)c3ccccc3n2)s1,7%,-10%,9.5µM*,nt,13%,nt
COc1ccc(OCc2cc(C(=O)NC(C)Cc3ccccn3)no2)c(Cl)c1 (stereo not drawn),19%,5%,12µM*,nt,14%,nt
O=C(Nc1nc2ccccc2s1)c1ccc(N2CCCCC2)c([N+](=O)[O-])c1,2µM*,-4%,9.5µM*,5%[1.84 µM],?,3%
C=CCNC(=O)/C(C#N)=C\c1cc(Cl)c(OCC)c(OC)c1,1%,3%,-7%,-6%,-4%,0%
COc1cccc(OCc2ccc(Cl)cc2)c1C#N,0.56µM*,?,0.54µM*,nt,0.71µM*,nt
Cc1ccc(C(=O)OCC(=O)Nc2ccccc2)cc1NC(=O)c1ccco1,14%,?,-13%,6%,-3%,1%
Cc1ccc(NC(=O)c2c(C)noc2C)cc1,-2%,3%,3%,-18%,0%,-2%
Cc1cc(C(=O)CSc2ccc(F)cc2)cc(C)c1O,17%,?,19µM*,nt,12%,nt
Cc1cccc(/C=N/n2c(C)nc3ccccc3c2=O)c1,8%,-1%,-18%,nt,-4%,nt
Cc1cccc(CNc2cc(-c3cccnc3)ncn2)c1,nt,nt,nt,-27%,nt,-3%
CCCC(=O)Nc1nc2ccc(C(=O)OCC)cc2s1,?,10µM*,?,18µM*,0.63µM*,-3%
COc1ccc(NC(=O)N2CCc3c([nH]c4ccc(OC)cc34)C2c2ccc(OC)cc2)cc1 (stereo not drawn),nt,nt,1%,nt,nt,nt
O=C(Nc1nc2cc3c(cc2s1)OCO3)c1ccco1,0.22µM*,4%,0.24µM*,nt,0.25µM*,nt
Cc1ccc(C(=O)OCC(=O)c2ccccc2)cc1,0.56µM*,0.58µM*,1.9µM*,nt,0.32µM*,nt

# Source: PubChem BioAssay
